Inconclusive results are not listed. Calls of active or inactive are those of the source. Calls come from the whole dose curve.
Assay: Primary qHTS to identify inhibitors of SARS-CoV-2 cell entry (AID 1645846); note: nearly all actives have a fitted effect of over 45% in size
Conditions: SARS-CoV-2 pseudovirus cell entry assay, luminescence; activity change, negative = inhibition: at 57.1 µM (top of the series) unless noted; series mostly up to 57.1 µM
Outline: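 Data are normalized to wells receiving SARS-CoV-2-S pseudoparticles and those given bald particles. Entry signal was luciferase luminescence in stable hACE2 Expi293F cells, 48 hr post-infection, after 1 hr compound pretreatment.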
Potency is the fitted concentration of half-maximal effect.

| SMILES | Potency | activity change, negative = inhibition |
| --- | --- | --- |
| COc1ccc2c(c1OC)C(=O)O[C@H]2[C@@H]1c2cc3c(cc2CCN1C)OCO3 | inactive |  |
| CC(C)NC(C)C | inactive |  |
| C[C@]12CC[C@H]3[C@@H](CC[C@@]45O[C@H]4C(O)=C(C#N)C[C@]35C)[C@H]1CC[C@H]2O |  | -26.2% |
| CCOP(=S)(OCC)Oc1ccc2c(C)c(Cl)c(=O)oc2c1 |  | 69.2% |
| O=C(Nc1ccc(Br)cc1)c1cc(Br)cc(Br)c1O | inactive |  |
| Oc1ccc(Cl)cc1 |  | -1.58% |
| COP(=S)(OC)Oc1ccc(S(=O)(=O)N(C)C)cc1 | inactive |  |
| CN1C(=O)NC(=O)C(C)(C2=CCCCC2)C1=O (stereo unspecified) |  | 3.11% |
| Clc1ccc(C(c2ccc(Cl)cc2)C(Cl)(Cl)Cl)cc1 |  | 2.18% |
| Cc1ncsc1CCCl |  | -22.5% |
| O=c1c(C2CC(c3ccc(-c4ccc(Br)cc4)cc3)Cc3ccccc32)c(O)sc2ccccc12 (stereo unspecified) | 14.1 µM (active) |  |
